Bioassay records from PubChem BioAssay.
FLuc counter – inhibits or activates purified firefly luciferase, miR-21 counter-screen | P08659 | purified FLuc, Km substrates, luminescence inhibition | Potency, µM (top dose mostly 57.5 µM), inactives show top-dose activity change, negative = inhibition, actives largely listed as inhibitors | 360,000 tested, 6.9% active | AID 588342;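 further: plate controls were vehicle for no effect and reference inhibitor for full effect; nearly all actives have a fitted effect of over 55% in size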
Target sequence (P08659 whole entry, looked up): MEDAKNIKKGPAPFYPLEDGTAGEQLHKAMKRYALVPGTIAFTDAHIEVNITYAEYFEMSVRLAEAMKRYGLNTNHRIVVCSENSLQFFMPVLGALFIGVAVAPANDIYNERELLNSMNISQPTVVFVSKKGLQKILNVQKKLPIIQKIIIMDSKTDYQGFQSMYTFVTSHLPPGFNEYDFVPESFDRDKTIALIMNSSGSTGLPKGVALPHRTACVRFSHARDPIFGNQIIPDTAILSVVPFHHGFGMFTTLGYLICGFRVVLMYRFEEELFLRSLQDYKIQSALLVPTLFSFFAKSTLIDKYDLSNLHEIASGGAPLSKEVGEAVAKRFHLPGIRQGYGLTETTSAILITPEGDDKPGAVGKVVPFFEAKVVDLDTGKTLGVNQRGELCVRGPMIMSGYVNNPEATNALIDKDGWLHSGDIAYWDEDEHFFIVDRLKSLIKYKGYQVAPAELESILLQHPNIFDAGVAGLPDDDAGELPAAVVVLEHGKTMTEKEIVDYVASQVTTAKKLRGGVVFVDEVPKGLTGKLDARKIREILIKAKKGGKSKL
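Purified P. pyralis luciferase (10nM final) with 10uM D-luciferin and 10uM ATP (Km levels) in 50mM Tris acetate pH 7.5, 10mM Mg acetate, 0.01% Tween-20, 0.05% BSA; qHTS 6-point titration, ~60 µM downward; luminescence read.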
ELG1 genotoxic – induces genotoxicity in HEK293T cells with luciferase-tagged ELG1; HEK293T ELG1-luciferase reporter, luminescence, 16 h; Potency, µM (top dose mostly 46 µM), without a hit: top-dose activity change, positive = activation, hits mostly activators; 330,000 tested, 1.3% active; further: % of control where 0% means no effect; nearly all actives have a fitted effect of over 60% in size
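Step 1: seed 2,000 HEK293T ELG1-luciferase cells per well. Step 2: add compound or DMSO, incubate 16 hr at 37 °C. Step 3: ONE-Glo, 30 min at room temperature, read luminescence.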
Rab9 prom act – activators of Rab9 promoter; Huh7 Rab9 promoter-luciferase reporter, luminescence, 24 h; Potency, µM (top dose mostly 9.22 µM), for the others: at the highest dose activation, negative = inhibition, actives largely listed as activators; 320,000 tested, 2.8% active; AID 485297; further: % of control where 0% means no effect; nearly all actives have a fitted effect of over 60% in size
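Quantitative HTS format; Huh7 Rab9-luciferase reporter cells (1500/well) receive compound 2 h post-plating, incubate 24 h at 37 °C, then get luciferase reagent for 10 min before luminescence reading.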
SMN2 splice up – enhancers of SMN2 splice variant expression; HEK293 SMN2-luciferase splicing reporter, luminescence, 30-36 h; Potency, µM (top dose mostly 46.1 µM), without a hit: at the top dose activity change, positive = activation, actives largely listed as activators; 210,000 tested, 2.8% active; further: % of control where 0% means no effect; nearly all actives have a fitted effect of over 55% in size
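HEK293 cells carry an SMN2 […]–luciferase reporter in which exon 7 inclusion puts luciferase in frame. Cells were plated 10-12 h before compound addition, then incubated 30-36 h at 37C. ONE-Glo luminescence was read; sodium butyrate at 4.5 mM final served as control.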
NPC1 prom act – activates the NPC1 promoter; Huh7 NPC1 promoter luciferase reporter, 24 h; Potency, µM (top dose mostly 9.22 µM), inactives show top-dose activation, actives largely listed as activators; 320,000 tested, 2.4% active; AID 485313; further: % of control where 0% means no effect; nearly all actives have a fitted effect of over 60% in size
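Huh7 cells stably carrying NPC1 promoter–luciferase, plated in Opti-MEM with 10% FBS for 2 h, were exposed to compound in DMSO for 24 h at 37 °C; luciferase reagent was added for 10 min and luminescence read.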
KinaseGlo FLuc – Kinase-Glo luciferase inhibition (counter-screen). 200,000 tested, 0.28% active. Potency, µM (highest dose often 38.3 µM), for the others: at the highest dose activity change, negative = inhibition, hits mostly inhibitors. Kinase-Glo luciferase, ATP luminescence, 8 min; further: on the % scale 0 is the no-effect control and ±100 the full control effect; nearly all actives have a fitted effect of over 60% in size
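Compounds were added to a substrate mix at pH 7.2 (50 mM imidazole, 10 uM ATP, within the enzyme's linear range), followed by Kinase-Glo detection reagent; luminescence was measured after 8 minutes at ambient temperature.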
* = called active by the depositor; ? = inconclusive; · = no result given; [ ] = another dose, or the depositor's remark. An excerpt weighted towards active compounds, which were near 7.5% of everything screened. The call rests on the fitted dose curve; in most records, active means well fitted curve in the direction sought with a large enough effect; inconclusive means small, poorly fitted or top-dose-only effect, or another doubt; inactive means no such curve, though single readings can be large; an effect the other way counts as inactive or inconclusive. Potency means the concentration at half of the fitted maximal effect.

SMILES	FLuc counter	ELG1 genotoxic	Rab9 prom act	SMN2 splice up	NPC1 prom act	KinaseGlo FLuc
Cc1cc(N)c(-n2cc3c(=O)n(C)c(=O)n(C)c3c2)cc1C	17µM*	?	?	?	16%	-17%
Cc1ccc(NC(=O)Nc2ccc3c(c2)CCC3)c(C)c1	4%	8%	8%	·	-2%	·
O=c1c(C=NCc2cccnc2)c(C(F)(F)F)[nH]n1-c1nc2ccccc2s1	2%	-6%	1%	·	-2%	-6%
C/C(N)=C(/C#N)C(=O)COC(=O)c1cc2c(s1)CCC(C)C2 (stereo not drawn)	17µM*	?	-2%	20%	-2%	-1%
COc1cccc(CNC(=O)CCC2CCCN(C(=O)c3ccoc3)C2)c1 (stereo not drawn)	3%	1%	2%	·	3%	-1%
CC(=O)c1cc(Cl)ccc1OCC(=O)NC1CCCC1	17µM*	-1%	?	·	?	·
Cc1cc(C(=O)CN2C(=O)NC3(CCCCC3C)C2=O)c(C)n1Cc1cccs1 (stereo not drawn)	6.7µM*	?	2.8µM*	16µM*	4µM*	-4%
CC(C)C1COC(c2cccc3ccccc23)=N1 (stereo not drawn)	2.1µM*	21µM*	0.79µM*	22µM*	3.2µM*	-22%
C/C(=N\NC(=O)c1cccc(Br)c1)c1ccccn1	13µM*	?	-22%	·	6%	·
Cc1cc(C(=O)Nc2ccc(Br)cn2)sc1C	·	?	2.2µM*	·	1µM*	·
C/C(=N\Nc1ccccn1)c1ccc2c(c1)OCO2	21µM*	?	3.2µM*	·	?	-2%
COc1ccc(NC(=O)c2nnn(CC(=O)Nc3ccc4c(c3)OCO4)c2N)cc1OC	-5%	0%[9.26 µM]	-4%	·	-5%	·
CC(Oc1cccc(Cl)c1)C(=O)Nc1cc(Cl)ccc1N1CCOCC1 (stereo not drawn)	1%	-6%	0%	·	-1%	·
CC(=O)Nc1ccc(-c2nc3cc(Cl)ccc3o2)cc1	1.3µM*	2.1µM*	0.79µM*	·	0.5µM*	·
O=C(O)CCc1ccc(S(=O)(=O)Nc2ccccc2C(=O)NCCc2ccccc2)cc1	19µM*	?	3.2µM*	·	2.2µM*	·
Cc1ccc2nc(-c3ccc4c(c3)NC(=O)CO4)cn2c1	0.85µM*	?	1.1µM*	·	1.6µM*	·
CCCc1c(C(=O)N/N=C/C(C)=C/c2ccccc2)nnn1-c1nonc1N	2.4µM*	7%	14%	·	13%	·
CC(Sc1nnc(NC2CC2)s1)C(=O)Nc1ccc(S(N)(=O)=O)cc1 (stereo not drawn)	·	1%	·	·	·	·
CCCCn1c(N)c(N(CCOC)C(=O)c2cccc(-n3cnnn3)c2)c(=O)[nH]c1=O	-1%	5%	-2%	·	-2%	·
Cc1ccc(NC(=O)CCS(=O)(=O)c2ccc3c(c2)oc(=O)n3C)c(Br)c1	5%	·	·	·	·	·
COc1ccc2[nH]c(=O)c(CN(C(=O)c3cccc(Cl)c3)c3cccc(C)c3)cc2c1	-1%	·	·	-8%	·	·
COc1ccc(C(=O)N2CCC3(CCCN(Cc4ccncc4)C3)CC2)cc1	·	·	·	-20%	·	-1%
Cc1ccc(NC(=O)CSc2nc(C3CCCC3)nc3c2c(=O)n(C)c(=O)n3C)c(C)c1	0%	·	·	·	·	·
O=C(NNc1cc(Br)c(O)c(Br)c1)c1ccccc1	21µM*	-4%	-4%	-22%	4%	-15%
O=C(Nc1ccc2ncccc2c1)Nc1ccc2ncccc2c1	6.7µM*	0%	27%	1%[9.22 µM]	?	0%[7.66 µM]
SMILES	FLuc counter	ELG1 genotoxic	Rab9 prom act	SMN2 splice up	NPC1 prom act	KinaseGlo FLuc
O=C(Nc1ccc2c(c1)OCO2)c1cc(-c2ccncc2)nc2ccccc12	?	-2%	5%	13%	2%	-7%
CCc1ccc(NC(=O)c2cc(C)on2)cc1	3µM*	?	0.89µM*	6.3µM*	0.5µM*	-6%
CCN(CC)S(=O)(=O)c1cc(C(=O)OCC(=O)Nc2ccc(-c3nc4ccc(C)cc4s3)cc2)ccc1F	5.4µM*	10µM*	0.32µM*	1.6µM*	0.4µM*	1%
COC(=O)c1cc(-c2ccccc2)sc1N	21µM*	?	26%	-34%	25%	-1%
O=C(NN/C(=N/S(=O)(=O)c1ccc(Cl)cc1)c1ccccc1)c1ccc(O)cc1	15µM*	?	0%	22%	6%	-4%
Cc1ccc(C2(C)NC(=O)N(CC(=O)Nc3ccc(-c4nc5ccc(C)cc5s4)cc3)C2=O)cc1 (stereo not drawn)	2.4µM*	?	?	·	1.8µM*	·
O=C(Nc1ccc2c(c1)OCCO2)c1cccc(C(=O)Nc2ccc3c(c2)OCCO3)c1	6.7µM*	14%	17%[1.84 µM]	·	4µM*	·
Cc1nn(C)c2c1c(C(F)(F)F)cc(=O)n2Cc1ccc(Br)cc1F	1%	·	·	·	·	·
Cc1cc(C)cc(NC(=O)c2ccc(CSc3nnc(C)s3)cc2)c1	7.6µM*	8%	10%	0%	3%	-4%
CS(=O)(=O)N1CCc2cc(C(=O)N3CCCCC3)ccc21	-4%	-4%	0%	-10%	0%	-1%
CC(C)(C)c1ccc(-c2noc(CNC(=O)c3ccco3)n2)cc1	15µM*	10%	6%	·	0%	·
COc1ccc(NC(=O)COc2cccc3c2OC(C)(C)C3)cc1OC	4%	-4%	-13%	·	-3%	·
CN(C)CCCNc1c2c(nc3cc(-c4cccc(F)c4)nn13)CCC2	1%	4%	-2%	·	-4%	0%
CCOC(=O)C1(CCOc2ccccc2)CCN(Cc2ccc(OC)c(COC)c2)CC1	-12%	-1%	-37%	·	-24%	·
Cc1ccc(-c2nnc(N)s2)cc1	13µM*	?	23%	?	25%	-6%
CC(=O)N(CN1C(=O)c2ccccc2C1=O)c1cccc(C)c1	13%	0%	2%	-4%	-4%	-4%
Cc1ccccc1C(=O)Nc1ccc(Br)cn1	11µM*	9.2µM*	3.5µM*	·	?	·
O=C(COC(=O)C(O)c1ccccc1)c1ccc2c(c1)OCCO2 (stereo not drawn)	1.5µM*	4%	-1%	-8%	-5%	-4%
Fc1ccc(-c2nc(-c3cccs3)[nH]c2-c2ccc(F)cc2)cc1	-5%	-5%	-1%	-33%	1%	0%
O=C(NCC(c1ccc2c(c1)OCO2)N1CCOCC1)C(=O)Nc1ccc(Cl)cc1 (stereo not drawn)	-1%	·	·	·	·	·
O=C(c1cccc(F)c1)N1CCC2(CC1)CN(c1ncccn1)C2	·	·	·	1%	·	-3%
O=C1/C(=C/c2cccnc2)Sc2ccccc21	9.5µM*	5%	-4%	-2%	-2%	-13%
Cc1cc(NS(=O)(=O)c2ccc(Nc3nc(-c4ccc(O)cc4)cs3)cc2)no1	24µM*	0%	-9%	12%	-20%	5%
Cc1ccc(C)c(OCC(=O)Nc2ccc(S(=O)(=O)Nc3onc(C)c3C)cc2)c1C	?	·	·	-8%	·	·
